This is an account of results in PubChem BioAssay AID2267 (National Center for Advancing Translational Sciences (NCATS), 2010).

Some of the results follow. Records with an inconclusive call do not appear. The source made the active and inactive calls. Calls come from the whole dose curve; as a rule, active = well fitted inhibition curve with a large enough effect; inconclusive = small, poorly fitted or top-dose-only effect, or effect the other way; inactive = flat fitted curve, though single readings scatter.

Sequence of Pyruvate kinase PKM (Homo sapiens) (P14618 whole entry, looked up, canonical isoform): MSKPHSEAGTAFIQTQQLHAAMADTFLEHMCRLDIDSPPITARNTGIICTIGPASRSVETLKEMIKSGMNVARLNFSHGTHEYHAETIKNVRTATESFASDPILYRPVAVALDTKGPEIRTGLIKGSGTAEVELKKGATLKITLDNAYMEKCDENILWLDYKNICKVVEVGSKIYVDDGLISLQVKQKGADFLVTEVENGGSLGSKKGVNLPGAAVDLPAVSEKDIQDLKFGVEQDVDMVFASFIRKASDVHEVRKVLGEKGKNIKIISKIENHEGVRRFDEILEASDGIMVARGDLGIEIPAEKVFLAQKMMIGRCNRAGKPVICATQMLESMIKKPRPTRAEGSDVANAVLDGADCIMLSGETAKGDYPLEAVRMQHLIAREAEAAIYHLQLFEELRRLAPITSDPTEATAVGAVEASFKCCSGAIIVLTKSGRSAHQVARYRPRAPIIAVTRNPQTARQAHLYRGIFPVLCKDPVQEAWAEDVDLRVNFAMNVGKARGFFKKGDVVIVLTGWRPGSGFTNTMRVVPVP

The assay addresses Pyruvate kinase PKM (Homo sapiens) (UniProt P14618). Nature of the assay: Secondary assay for Inhibitors of Human Pyruvate Kinase M2 isoform. The following applies: purified hPK-M2, LDH-coupled NADH fluorescence kinetic. The source says:
NIH Chemical Genomics Center [NCGC] Matthew G. Vander Heiden, M.D., Ph.D. [Harvard Medical School, 77 Avenue Louis Pasteur, Boston, MA 02115] MLPCN Grant: 1 R03 MH085679-01 NCGC Assay Overview: Human pyruvate kinase muscle 2 (hPK-M2)enzyme was supplied as a highly purified (>95% pure) preparation from Harvard Medical School and a secondary assay was used to evaluate compounds. This assay couples the formation of pyruvate from hPK-M2 using lactate dehydrogenase (LDH) and NADH. The depletion of NADH is followed in a fluorescent-based kinetic assay that follows the formation of pyruvate to lactate, as catalyzed LDH (described by Hannaert et al., 2002)1 Pyruvate kinase substrates, PEP and ADP, were present in the assay at 0.1 mM and 4 mM respectively. In this kinetic assay initial rates were determined by following the fluorescence of NADH depletion.
NCGC Assay Protocol Summary: Three uL of substrate mix (final concentration, 50 mM Tris-Cl pH 8.0, 200 mM KCl, 15 mM MgCl2, 0.1 mM PEP, 4.0 mM ADP, and 0.2 mM NADH) was dispensed into black-solid 1536 well plates. 23 nL of compounds were delivered by a pin tool and 1 uL of enzyme mix (final concentrations, 10 nM hPK-M2 and 1 uM of LDH) was added. Plates were immediately placed in ViewLux (Perkin Elmer) and NADH fluorescence was determined at 30 second exposure intervals for between 3 and 6 minutes. Data were normalized to the basal signal.
As for `Cc1ccc(-c2nc3ccccn3c2Nc2ccc(F)cc2)o1`, the Potency was 7.3 µM (active).
